The list is not random: actives were taken first. Their share in the collection is about 4.2%.
AHR activator: human AHR activation; P35869; AHR-responsive luciferase reporter cells, luminescence; activation, % at 5 µM; AID 2796; actives 2.5% (n = 320,000); in the data active means activation above about 47%;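 further: 0% = vehicle wells and 100% = reference agonist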
MITF TRPM1 HTS: activators of MITF-driven TRPM1 promoter activity in SK-MEL-5 cells. SK-MEL-5 TRPM1-promoter luciferase, 24 h; % of positive control, neutral wells = 0. activation, % at 12.5 µM. actives 0.75% (n = 300,000). AID 588334;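 active means mean activation of at least 80% with every replicate also reaching 80%; inconclusive means mean reaches 80% but some replicate falls short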;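 further: 0% = neutral control wells and 100% = parthenolide positive control wells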
FXN GAA850 act: increases GAA850 frataxin promoter reporter activity; HEK293 lucGAA850 FXN promoter luciferase reporter, 24 h; percent of 10 µM SAHA response; activation, % at 6 µM; actives 0.56% (n = 360,000);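 active means activation above the average of all compounds screened plus 3 SD, cutoff fixed separately per campaign, cut at about 7.5% in these data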;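 further: 0% = DMSO wells and 100% = 10 µM SAHA wells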
Wnt bcat act: activators of Wnt/beta-catenin signaling; Wnt/beta-catenin reporter cell assay, activator, plate reader; activation, % at 9.35 µM; actives 1.2% (n = 300,000); in the data active means activation above about 30%, passing the limit was not always enough; inconclusive means no clear call, values can overlap the other calls;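 further: 0% = neutral control wells and 100% = positive control wells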
esBAF inh: inhibitors of esBAF chromatin remodeling in mouse ES cells; actives 2% (n = 350,000); Bmi1-luciferase knock-in reporter, 24 h; 100% = twice the neutral-well signal; reporter increase, % at 12.5 µM; in the data active means activation above about 40%; inconclusive means no clear call, values can overlap the other calls;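 further: 0% = median of the plate's neutral control wells and 100% = double that signal; a rise in the Bmi1 reporter signal indicates esBAF inhibition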
* marks the source's active call; other numbers are inactive results; ? = inconclusive; · = no result given.

SMILES	AHR activator	MITF TRPM1 HTS	FXN GAA850 act	Wnt bcat act	esBAF inh
CCOC(=O)c1ccc(Nc2nc(C)cc(C)n2)cc1	·	46	2	18	39
N/C(=N\OC(=O)c1ccccc1Cl)c1ccccn1	52*	-65	-7	-8	-72
O=C(O)CSc1cc(NS(=O)(=O)c2ccc(Cl)cc2)c2ccccc2c1O	50*	-33	-2	6	3
O=[N+]([O-])c1ccc2nc(-c3ccccc3)[nH]c2c1	45	103*	7	68*	·
Cc1cc(C)nc(NC(=O)c2ccc(Br)s2)n1	19	·	1	7	-1
CCC(=O)Nc1cccc(NC(=O)c2ccc3c(c2)OCCO3)c1	7	67	2	·	72*
CCOC(=O)N/N=C\c1ccc(OC/C=C/c2ccccc2)c(OC)c1	34	23	-1	5	11
Cn1c(-[n+]2c(-c3ccccc3)cc(-c3ccccc3)cc2-c2ccccc2)nc2c([N+](=O)[O-])cccc21	68*	-7	3	0	·
CCn1c(SCC(=O)c2ccc(O)c(O)c2)nnc1-c1ccccc1	2	31	3	·	45*
COc1ccc(NC(=O)Nc2ccc3nonc3c2)cc1	44	·	4	39*	·
CCN(CC1CCCO1)C(=O)c1cc(COc2cc(C)c(Cl)c(C)c2)on1 (configuration not stated)	·	90*	4	30	84*
Cc1ccccc1-c1cnc2c(c1)C(=O)N([C@H](C)CO)C[C@H](C)[C@H](CN(C)C(=O)CC1CC1)O2	·	·	·	·	-9
Cc1ccc(S(=O)(=O)Nc2ccc3c(c2)CC(=O)N([C@@H](C)CO)C[C@H](C)[C@@H](CN(C)S(=O)(=O)c2ccc(Cl)cc2)O3)cc1	·	·	·	·	0
O=C(/C=C/c1ccc2c(c1)OCO2)Nc1cccnc1	56*	72	7	11	·
COC(=O)CSc1nnc(-c2ccc(OC)c(OC)c2)o1	2	9	0	2	·
COc1ccc(CN(C)C[C@H]2Oc3c(NC(=O)Nc4ccc(F)cc4)cccc3C(=O)N([C@H](C)CO)C[C@H]2C)cc1	·	·	·	·	-3
COCc1nnc(NC(=O)CCS(=O)(=O)c2ccccc2)s1	2	8	0	-1	4
O=C(NNC(=O)c1sccc1-n1cccc1)c1cccs1	47*	-12	0	-2	·
COc1cc(-c2cc3nc(NC4CCCCC4)ccn3n2)cc(OC)c1OC	·	·	-3	1	-4
Cc1ccc(NC(=O)N2CCc3ccccc3C2)cc1	16	?	5	·	46*
O=C(C[C@H]1C[C@H]2c3cc(NS(=O)(=O)c4ccc(F)cc4)ccc3O[C@H]2[C@H](CO)O1)NCC1CC1	·	·	·	·	-19
O=C(CSc1nncs1)NC(=O)Nc1ccc2c(c1)OCCO2	11	57	7	37*	26
CCN(C[C@H]1[C@H](c2ccc(C3=CCCC3)cc2)[C@@H](CO)N1C(C)=O)C(C)=O	·	·	·	·	7
COc1cc(/C(C#N)=C/c2ccccc2)c([N+](=O)[O-])cc1OC	47*	·	-1	·	-5
O=C(C[C@@H]1CC[C@H](NC(=O)CN2CCOCC2)[C@H](CO)O1)NCCc1ccccc1	·	·	·	·	1
SMILES	AHR activator	MITF TRPM1 HTS	FXN GAA850 act	Wnt bcat act	esBAF inh
Cc1cc(/C=C(/C#N)C(=O)Nc2ccccc2)c(C)n1-c1cccnc1	32	52	3	·	44*
Cc1ccc(C(=O)CNc2ccccc2)cc1	-3	62	1	6	62*
O=C(NC(=S)Nc1cc([N+](=O)[O-])ccc1O)c1ccc2c(c1)OCO2	71*	46	-1	?	-8
CO[C@H]1CN(C)C(=O)c2cc(NC(=O)C3CCC3)ccc2OC[C@H](C)N(CC2CCCCC2)C[C@H]1C	·	·	·	·	1
O=C(C[C@H]1CC[C@H](NC(=O)Nc2cccc(F)c2)[C@H](CO)O1)NCC1CCCCC1	·	·	·	·	8
Cn1c(N)c(S(=O)(=O)N2CCCC2)c(=O)n(C)c1=O	2	1	0	30*	8
Cc1noc(C)c1NC(=O)N(C)C[C@@H]1OCCCC[C@H](C)Oc2ccc(NC(=O)Cc3ccccc3)cc2C(=O)N([C@H](C)CO)C[C@H]1C	·	·	·	·	4
C[C@H]1CN([C@@H](C)CO)C(=O)c2cc(-c3cccc(C#N)c3)cnc2O[C@H]1CN(C)Cc1ccc(F)cc1	·	·	·	·	-2
COc1ccc(C2OC3=C(Nc4cc(C)c(C)cc4N3)C2=O)cc1 (configuration not stated)	9	61	5	21	56*
Clc1cccc(CNc2ccn3nc(-c4ccco4)cc3n2)c1	·	·	2	-2	25
O=c1cc(-c2cccc(F)c2)oc2ccccc12	·	30	5	-1	51*
CC(=O)Nc1cccc(OCc2ccc(F)cc2)c1	-3	18	4	1	·
COc1cc(CNc2ccc3[nH]c(=O)[nH]c3c2)ccc1OCc1ccccc1C	1	71	2	18	47*
Cc1ccc(N/N=C(\C#N)C(N)=S)c(C)c1	7	8	1	·	·
CCn1nc(NC(=O)c2ccccn2)c2cc3cc(C)ccc3nc21	71*	27	1	·	16
O=C(Nc1ccc2c(c1)OCO2)c1ccc2nc[nH]c2c1	62*	77	2	·	49*
COc1ccc(-c2nnc(SCc3ccccc3F)o2)cc1OC	5	71	7	·	66*
O=C(NC1CCCCC1)N[C@H]1CC[C@@H](CCNS(=O)(=O)c2ccc(Cl)cc2)O[C@@H]1CO	·	·	·	·	4
CCOC(=O)c1ccc(-c2nnc(-c3ccc(Cl)cc3Cl)o2)cc1	19	87*	5	·	45*
S=C(c1ccc(-c2ccc(Cl)c(Cl)c2)o1)N1CCOCC1	6	113*	5	·	45*
Cc1ccc(C(=O)CNc2ccc(Br)cc2)cc1	5	·	-1	·	21
CCCc1c(C(=O)N/N=C(\C)c2cccnc2)nnn1-c1nonc1N	·	·	0	-2	-7
COc1ccc(NC(=O)N(C)C[C@H]2Oc3ccc(NC(=O)CCC(F)(F)F)cc3C(=O)N([C@@H](C)CO)C[C@@H]2C)cc1	·	·	·	·	0
NS(=O)(=O)c1ccc(C(=O)Nc2ccc(-c3nc4cccnc4s3)cc2)cc1	57*	79	2	-4	·
CCOC(=O)C(=O)c1c(-c2ccccc2)nc2ccccn12	0	-21	1	-1	·
SMILES	AHR activator	MITF TRPM1 HTS	FXN GAA850 act	Wnt bcat act	esBAF inh
C[C@@H]1CCCCO[C@H](CN(C)C(=O)C2CCCCC2)[C@@H](C)CN([C@@H](C)CO)C(=O)c2cc(NC(=O)Nc3cccc4ccccc34)ccc2O1	·	·	·	·	10
Cc1ccc(NC(=O)CCNC(=O)c2ccc([N+](=O)[O-])cc2)cc1S(=O)(=O)N(C)C	-1	-3	-1	-1	·
Cc1c(C)c2ccc(OCC(=O)c3ccccc3)cc2oc1=O	-2	94*	3	26	?
CC1CCc2c(sc(NC(=O)C3CCCO3)c2C#N)C1 (configuration not stated)	-1	128*	6	7	?
CO[C@H]1CN(C)C(=O)c2cc(NC(C)=O)ccc2OC[C@@H](C)N(CCc2ccccc2)C[C@H]1C	·	·	·	·	2
Cc1cc2nc(-c3ccc(SCC(=O)Nc4ccc(S(=O)(=O)N5CCCC5)cc4)nc3)[nH]c2cc1C	32	27	1	47*	·

Assay outcomes: PubChem BioAssay, several laboratories
